A short description of assay [1]: qHTS for differential inhibitors of proliferation of Plasmodium falciparum line D10 (AID 1877).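 Note: parasites grown with compound for 72 h before DNA staining; plate controls were vehicle wells for no effect and reference inhibitor wells for full effect.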
A short description of assay [2]: qHTS for differential inhibitors of proliferation of Plasmodium falciparum line Dd2 (AID 1882).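 Note: series mostly up to about 29 µM; plate controls were DMSO vehicle for no effect and 0.29 µM artemisinin for full effect; nearly all actives have a fitted effect of over 65% in size.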 To be noted: Potency: Plasmodium falciparum Dd2 proliferation inhibition. Summed up: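 Dd2-infected erythrocytes (0.3% parasitemia, 2.5% hematocrit final) incubated with compound 72 h at 37 C, 5% CO2; lysed with saponin/Triton buffer containing SYBR Green I, incubated overnight in the dark, then read by fluorescence (485/535 nm). Normalized to 0.29 uM artemisinin and DMSO.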

A short description of assay [3]: qHTS for differential inhibitors of proliferation of Plasmodium falciparum line W2 (AID 1883).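 Note: parasites grown with compound for 72 h before lysis and staining; 0% = vehicle wells and -100% = control inhibitor wells.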 The note with it: Potency: Plasmodium falciparum W2 proliferation inhibition.
A short description of assay [4]: qHTS for differential inhibitors of proliferation of Plasmodium falciparum line HB3 (AID 1886).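 Note: parasites grown with compound for 72 h before SYBR Green readout; plate controls were vehicle for no effect and reference inhibitor for full effect.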 The note with it: Potency: Plasmodium falciparum HB3 proliferation inhibition.
Assay [5] can be described thus: qHTS Assay for Modulators of Human Peripheral Myelin Protein 22 (PMP22) Expression/Activity (AID 1967; active = well fitted curve in the direction sought with a large enough effect in the signal ratio; the % refers to the signal ratio;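 note: 0% = untreated cells and 100% end not stated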). Summed up:
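Mouse MSC80 Schwann cells carrying Pmp22 promoter–green click beetle luciferase plus EF-alpha–red luciferase control, dosed 24 h at 37 °C. Dual-filter luminescence, overlap-corrected; %Activity from green/red ratio normalised to untreated cells, concentration-response curves fitted.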

The target in assay [6] is Ferritin light chain (Equus caballus) (UniProt P02791). The assay is described as follows: qHTS Validation Assay for Identification of Novel General Anesthetics (AID 2323). Note: series mostly up to about 77 µM; % is set by controls: 0 for no effect and ±100 for the full control effect. An outline of the steps: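 Horse-spleen apoferritin (10 uM) in PBS with 50% saturated 1-aminoanthracene; compounds pin-transferred, 10 min at room temperature. Fluorescence read at 380/535 nm, normalized to free 1-AMA and 1-AMA/apoferritin values; four-parameter Hill fit.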
Sequence of Ferritin light chain (Equus caballus) (P02791 2-175 limits assumed): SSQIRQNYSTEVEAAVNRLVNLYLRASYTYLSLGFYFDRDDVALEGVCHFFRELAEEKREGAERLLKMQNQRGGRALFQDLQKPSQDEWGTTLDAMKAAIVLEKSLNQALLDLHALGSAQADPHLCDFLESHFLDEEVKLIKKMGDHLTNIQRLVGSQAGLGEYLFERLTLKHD

For assay [7], the target named is ATP-dependent DNA helicase Q1 (Homo sapiens) (UniProt P46063). Briefly: qHTS Validation Assay for Inhibitors of RecQ-Like Dna Helicase 1 (RECQ1) (AID 2353).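 Note: plate controls were DMSO vehicle for no effect and enzyme-free control for full effect.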 Summed up:
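50 nM RECQ1T1 preincubated 15 min with compound in Tris pH 8.0 buffer with MgCl2, DTT, Tween-20 and 2.5 ug/ml poly(dI-dC); started with 200 nM TAMRA/BHQ-2 forked duplex and 2 mM ATP. Unwinding read as fluorescence (525/598 nm), two reads 2 h apart.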

The target in assay [8] is RecQ-like DNA helicase BLM (Homo sapiens) (UniProt P54132). Briefly: qHTS Validation Assay for Inhibitors of Bloom's syndrome helicase (BLM) (AID 2364).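 Note: plate controls were DMSO vehicle for no effect and enzyme-free control for full effect.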 Summed up:
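50 nM BLM preincubated 15 min at room temperature with compound in pH 8.0 Tris buffer containing 2.5 ug/ml poly(dI-dC); started with 200 nM TAMRA/BHQ-2 forked duplex and 2 mM ATP (final). Unwinding read as TAMRA fluorescence increase, two reads 2 h apart.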

Assay [9] in a line: Validation screen for small molecules that induce DNA re-replication in MCF 10A normal breast cells (AID 463097). Note: 0% is about no effect; nearly all actives have a fitted effect of over 60% in size. Summed up:
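MCF 10A cells exposed to compound 48 hr at 37 C, 5% CO2, then Hoechst-stained 40 min. Laser-scanning imaging of nuclear DNA content (405 nm ex, 500-530 nm em); re-replication scored as rise in nuclei with elevated fluorescence intensity.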

The nature of assay [10]: Quantitative high throughput screen for delayed death inhibitors of the malarial parasite plastid, 48 hour incubation (AID 488752). Note: % is set by controls: 0 for no effect and ±100 for the full control effect; nearly all actives have a fitted effect of over 65% in size. An outline of the steps: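 Readout is firefly luciferase luminescence from a reporter integrated into the parasite genome, with lower signal taken as inhibited growth. Infected red cells (0.1% parasitemia, 2% hematocrit final) are cultured with compound for one 48 h cycle at 37 C.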

Assay [11] deals with M-phase phosphoprotein 8 (Homo sapiens) (UniProt Q99549). Briefly: qHTS Validation Assay for Inhibitors for MPP8 Chromodomain Interactions with Methylated Histone Tails (AID 488949). Note: potency is the fitted concentration of half-maximal effect; nearly all actives have a fitted effect of over 55% in size. Summed up:
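MPP8 (50 nM) was pre-bound to 50 nM biotinylated H3(1-18)K9me3 peptide in PBS pH 7.4 with 0.01% Tween-20. Compounds were then added for 30 min at room temperature, and complex disruption was read by AlphaScreen with streptavidin donor and nickel-chelate acceptor beads.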

Assay [12] concerns the target Transient receptor potential cation channel subfamily V member 1 (Homo sapiens) (UniProt Q8NER1). Briefly: HTS Assay for Compounds that Act as Enhancers of the Vanilloid Receptor 1 (AID 488979). Note: 0% is about no effect. Summed up:
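TRPV1 cells loaded with Fluo-8 calcium dye; compound added and Ca2+ signal (ex 480/em 520 nm) followed 3 min, then capsaicin at EC20 added and read 2 more min to detect enhancement.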

For assay [13], the target named is Thyrotropin receptor (Homo sapiens) (UniProt P16473). The assay is described as follows: qHTS Assay for Antagonists of the Thyroid Stimulating Hormone Receptor (AID 488980). Note: series mostly up to about 58 µM; 0% is about no effect. An outline of the steps:
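TSHR-transfected HEK293 cells (2000/well) in HEPES-buffered HBSS with 70 uM RO 20-1724 were stimulated with 4 nM TSH (EC80, final) in the presence of compound. cAMP was measured by HTRF competition after lysis and 30 min at RT.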

The target of assay [14] is Thyrotropin-releasing hormone receptor (Homo sapiens) (UniProt P34981). Briefly: qHTS for Small Molecule Agonists and Allosteric Enhancers of Human TRH Receptor: Validation Screen for Agonists (AID 493127;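 active = calcium activation more than 3 SD above the typical response in the agonist read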;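 note: intracellular calcium rise by fluo-8 fluorescence before TRH EC20 addition; 0% is about no effect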). The note with it: TRH receptor agonist cell assay; at 2 µM; active compounds read high. An outline of the steps:
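Cells 2000/well, 10% FCS, 18 h 33.5C/5% CO2 → fluo-8 Ca dye, RT 30 min–1.5 h → FDSS baseline 10 × 1 s → compound added → 230 cycles (1 s/cycle) agonist mode. TRH controls.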

Assay [15] concerns the target Galactokinase (Homo sapiens) (UniProt P51570). The assay is described as follows: qHTS Validation Assay for Inhibitors of Human Galactokinase (GALK) (AID 493189). Note: 0% is about no effect. Summed up: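 GALK (5 nM) with 35 uM ATP and 100 uM galactose in HEPES pH 8.0 with MgCl2, NaCl, DTT and BSA. Reaction ran 1 h at room temperature. Residual ATP read by Kinase-Glo Plus luminescence.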
A short description of assay [16]: Validation screen for small molecules that induce DNA re-replication in SW480 colon adenocarcinoma cells (AID 504364). Note: 0% is about no effect. An outline of the steps: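 250 cells/well; compound pinned in; 48 hr, 37 C, 5% CO2; Hoechst added, 40 min; nuclear fluorescence imaged, 405 ex / 500-530 em; re-replication scored as increase in high-intensity nuclei.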
Assay [17] concerns the target DNA dC->dU-editing enzyme APOBEC-3G (Homo sapiens) (UniProt Q9HC16). The assay is described as follows: qHTS for inhibitors of Vif-A3G interactions: Validation (AID 588379). Note: 0% is about no effect. An outline of the steps: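 HeLa cells stably expressing Vif and A3G-eYFP, 700 cells/well, incubated overnight at 37 deg C, then exposed to compound overnight at 37 deg C. Inhibition of Vif-mediated degradation read as increased yellow fluorescence (Ex 488/Em 500-530) by laser-scanning cytometry.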

Assay [18] concerns Zika virus NS2B-NS3 protease. Briefly: Primary screen GU AMC qHTS for Zika virus inhibitors (AID 1347154).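 Note: 0% = no-inhibitor control and -100% = no-enzyme control; nearly all actives have a fitted effect of over 70% in size.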 Summed up:
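Unlinked Zika NS2B hydrophilic domain–NS3 protease complex at 25 nM in 10 mM Tris-HCl pH 8.0, 0.01% Tween 20, with an AMC peptide substrate. Fluorescence change (340/450 nm) over 15 min at room temperature, normalized to controls, fitted to 4-parameter Hill.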

Assay [19] is described as follows: Primary qHTS for small molecule stabilizers of the endoplasmic reticulum resident proteome: Secreted ER Calcium Modulated Protein (SERCaMP) assay (AID 1508630). Note: % is set by controls: 0 for no effect and ±100 for the full control effect. Summed up: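 GLuc-SERCaMP-expressing SH-SY5Y cells, pretreated 16 h with compound, are challenged with thapsigargin to empty ER calcium stores; after 4 h, coelenterazine is added directly to the medium and luminescence is imaged.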

Values without a mark were called inactive. Results filed as inconclusive are left out. The source made the active and inactive calls. Unless noted, calls come from the whole dose curve; as a rule, active = well fitted curve in the direction sought with a large enough effect; inconclusive = small, poorly fitted or top-dose-only effect, or another doubt; inactive = no such curve, though single readings can be large; an effect the other way counts as inactive or inconclusive.

Sequence of Thyrotropin receptor (Homo sapiens) (P16473 whole entry, looked up): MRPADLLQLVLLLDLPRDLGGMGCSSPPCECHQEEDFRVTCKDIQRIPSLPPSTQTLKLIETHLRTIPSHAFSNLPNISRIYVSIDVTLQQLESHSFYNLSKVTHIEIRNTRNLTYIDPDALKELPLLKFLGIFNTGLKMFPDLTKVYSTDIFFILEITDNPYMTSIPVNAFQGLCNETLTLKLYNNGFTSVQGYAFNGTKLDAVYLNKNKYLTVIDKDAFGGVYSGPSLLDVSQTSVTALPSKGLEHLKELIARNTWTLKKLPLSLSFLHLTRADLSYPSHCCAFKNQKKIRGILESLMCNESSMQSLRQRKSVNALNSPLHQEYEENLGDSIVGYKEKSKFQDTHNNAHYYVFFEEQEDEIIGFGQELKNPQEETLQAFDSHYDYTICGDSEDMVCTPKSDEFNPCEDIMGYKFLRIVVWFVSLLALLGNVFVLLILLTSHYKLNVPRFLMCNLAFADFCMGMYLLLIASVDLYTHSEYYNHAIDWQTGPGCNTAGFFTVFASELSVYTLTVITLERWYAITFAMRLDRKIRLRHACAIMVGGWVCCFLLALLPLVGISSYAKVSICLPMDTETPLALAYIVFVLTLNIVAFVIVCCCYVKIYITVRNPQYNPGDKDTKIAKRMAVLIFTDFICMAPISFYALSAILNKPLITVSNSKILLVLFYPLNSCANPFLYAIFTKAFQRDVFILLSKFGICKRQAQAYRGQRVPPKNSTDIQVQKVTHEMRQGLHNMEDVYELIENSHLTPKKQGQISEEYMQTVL
Sequence of ATP-dependent DNA helicase Q1 (Homo sapiens) (P46063 whole entry, looked up): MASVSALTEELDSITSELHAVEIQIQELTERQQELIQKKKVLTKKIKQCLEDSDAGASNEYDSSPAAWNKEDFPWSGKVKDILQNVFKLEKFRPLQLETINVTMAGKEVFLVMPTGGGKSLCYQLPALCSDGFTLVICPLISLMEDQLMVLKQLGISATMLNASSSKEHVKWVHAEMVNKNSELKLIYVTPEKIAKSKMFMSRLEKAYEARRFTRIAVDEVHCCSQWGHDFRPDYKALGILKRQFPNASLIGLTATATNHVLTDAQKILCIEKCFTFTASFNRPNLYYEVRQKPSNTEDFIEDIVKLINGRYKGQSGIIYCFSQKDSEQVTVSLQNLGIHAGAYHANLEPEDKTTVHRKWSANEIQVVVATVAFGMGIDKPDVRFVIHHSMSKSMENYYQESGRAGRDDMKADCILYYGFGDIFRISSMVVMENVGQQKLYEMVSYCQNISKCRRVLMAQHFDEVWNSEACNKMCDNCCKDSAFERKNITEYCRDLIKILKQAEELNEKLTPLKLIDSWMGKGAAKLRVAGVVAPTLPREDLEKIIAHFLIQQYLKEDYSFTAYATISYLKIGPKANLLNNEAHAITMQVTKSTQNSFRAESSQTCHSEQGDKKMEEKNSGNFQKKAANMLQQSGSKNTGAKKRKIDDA
Sequence of Thyrotropin-releasing hormone receptor (Homo sapiens) (P34981 whole entry, looked up): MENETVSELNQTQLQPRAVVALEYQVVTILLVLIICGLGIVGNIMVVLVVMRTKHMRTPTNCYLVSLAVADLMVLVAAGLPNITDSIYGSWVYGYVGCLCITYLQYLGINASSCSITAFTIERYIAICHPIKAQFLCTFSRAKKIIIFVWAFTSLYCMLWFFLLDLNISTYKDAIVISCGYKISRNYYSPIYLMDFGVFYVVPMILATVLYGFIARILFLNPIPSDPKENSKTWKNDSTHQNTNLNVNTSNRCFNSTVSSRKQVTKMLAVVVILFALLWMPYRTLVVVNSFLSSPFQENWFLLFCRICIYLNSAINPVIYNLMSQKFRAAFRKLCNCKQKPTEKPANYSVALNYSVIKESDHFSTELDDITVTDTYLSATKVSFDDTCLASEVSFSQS
Sequence of DNA dC->dU-editing enzyme APOBEC-3G (Homo sapiens) (Q9HC16 whole entry, looked up): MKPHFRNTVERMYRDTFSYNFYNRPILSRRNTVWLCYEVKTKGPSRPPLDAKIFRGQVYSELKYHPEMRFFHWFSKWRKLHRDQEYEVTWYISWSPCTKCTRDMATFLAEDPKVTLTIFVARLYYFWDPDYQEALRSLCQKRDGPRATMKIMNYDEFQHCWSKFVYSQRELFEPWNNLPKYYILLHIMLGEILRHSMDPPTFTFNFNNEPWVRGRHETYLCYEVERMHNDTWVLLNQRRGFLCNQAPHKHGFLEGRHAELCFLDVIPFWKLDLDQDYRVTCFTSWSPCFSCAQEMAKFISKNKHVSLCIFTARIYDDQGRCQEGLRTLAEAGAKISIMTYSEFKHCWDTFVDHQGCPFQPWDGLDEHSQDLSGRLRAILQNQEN
Sequence of Galactokinase (Homo sapiens) (P51570 whole entry, looked up): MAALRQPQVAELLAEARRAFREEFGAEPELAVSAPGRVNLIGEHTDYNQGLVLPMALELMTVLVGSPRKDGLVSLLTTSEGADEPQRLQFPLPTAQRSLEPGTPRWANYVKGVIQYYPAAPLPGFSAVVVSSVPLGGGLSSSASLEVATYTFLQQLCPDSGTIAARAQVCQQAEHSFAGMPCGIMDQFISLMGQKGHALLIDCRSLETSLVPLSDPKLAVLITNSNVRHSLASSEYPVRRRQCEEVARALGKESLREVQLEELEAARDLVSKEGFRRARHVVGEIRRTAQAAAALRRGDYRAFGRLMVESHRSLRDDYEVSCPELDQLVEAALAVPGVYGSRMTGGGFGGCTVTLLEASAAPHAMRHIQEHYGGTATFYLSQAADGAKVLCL
Sequence of M-phase phosphoprotein 8 (Homo sapiens) (Q99549 whole entry, looked up): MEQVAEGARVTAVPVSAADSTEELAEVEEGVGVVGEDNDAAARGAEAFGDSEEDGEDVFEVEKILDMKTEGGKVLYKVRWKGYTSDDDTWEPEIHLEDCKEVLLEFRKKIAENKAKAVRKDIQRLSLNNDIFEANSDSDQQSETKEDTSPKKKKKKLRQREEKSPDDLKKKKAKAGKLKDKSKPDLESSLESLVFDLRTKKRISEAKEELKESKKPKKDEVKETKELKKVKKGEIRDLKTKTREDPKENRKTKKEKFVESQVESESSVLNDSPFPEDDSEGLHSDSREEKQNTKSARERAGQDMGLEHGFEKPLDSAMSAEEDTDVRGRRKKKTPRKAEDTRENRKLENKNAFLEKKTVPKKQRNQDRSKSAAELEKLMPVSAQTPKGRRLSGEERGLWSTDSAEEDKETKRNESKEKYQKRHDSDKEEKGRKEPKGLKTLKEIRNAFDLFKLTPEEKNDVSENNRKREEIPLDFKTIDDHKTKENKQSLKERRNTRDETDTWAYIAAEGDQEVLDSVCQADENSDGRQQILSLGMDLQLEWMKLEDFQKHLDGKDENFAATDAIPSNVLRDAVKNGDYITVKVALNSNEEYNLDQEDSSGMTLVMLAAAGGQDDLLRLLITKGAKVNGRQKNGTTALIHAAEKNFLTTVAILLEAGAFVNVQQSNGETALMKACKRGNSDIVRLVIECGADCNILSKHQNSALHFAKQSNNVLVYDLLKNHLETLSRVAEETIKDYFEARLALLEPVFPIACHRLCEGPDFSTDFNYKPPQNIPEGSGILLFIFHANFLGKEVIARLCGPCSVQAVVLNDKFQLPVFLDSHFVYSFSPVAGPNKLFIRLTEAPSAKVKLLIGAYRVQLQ
Sequence of RecQ-like DNA helicase BLM (Homo sapiens) (P54132 whole entry, looked up): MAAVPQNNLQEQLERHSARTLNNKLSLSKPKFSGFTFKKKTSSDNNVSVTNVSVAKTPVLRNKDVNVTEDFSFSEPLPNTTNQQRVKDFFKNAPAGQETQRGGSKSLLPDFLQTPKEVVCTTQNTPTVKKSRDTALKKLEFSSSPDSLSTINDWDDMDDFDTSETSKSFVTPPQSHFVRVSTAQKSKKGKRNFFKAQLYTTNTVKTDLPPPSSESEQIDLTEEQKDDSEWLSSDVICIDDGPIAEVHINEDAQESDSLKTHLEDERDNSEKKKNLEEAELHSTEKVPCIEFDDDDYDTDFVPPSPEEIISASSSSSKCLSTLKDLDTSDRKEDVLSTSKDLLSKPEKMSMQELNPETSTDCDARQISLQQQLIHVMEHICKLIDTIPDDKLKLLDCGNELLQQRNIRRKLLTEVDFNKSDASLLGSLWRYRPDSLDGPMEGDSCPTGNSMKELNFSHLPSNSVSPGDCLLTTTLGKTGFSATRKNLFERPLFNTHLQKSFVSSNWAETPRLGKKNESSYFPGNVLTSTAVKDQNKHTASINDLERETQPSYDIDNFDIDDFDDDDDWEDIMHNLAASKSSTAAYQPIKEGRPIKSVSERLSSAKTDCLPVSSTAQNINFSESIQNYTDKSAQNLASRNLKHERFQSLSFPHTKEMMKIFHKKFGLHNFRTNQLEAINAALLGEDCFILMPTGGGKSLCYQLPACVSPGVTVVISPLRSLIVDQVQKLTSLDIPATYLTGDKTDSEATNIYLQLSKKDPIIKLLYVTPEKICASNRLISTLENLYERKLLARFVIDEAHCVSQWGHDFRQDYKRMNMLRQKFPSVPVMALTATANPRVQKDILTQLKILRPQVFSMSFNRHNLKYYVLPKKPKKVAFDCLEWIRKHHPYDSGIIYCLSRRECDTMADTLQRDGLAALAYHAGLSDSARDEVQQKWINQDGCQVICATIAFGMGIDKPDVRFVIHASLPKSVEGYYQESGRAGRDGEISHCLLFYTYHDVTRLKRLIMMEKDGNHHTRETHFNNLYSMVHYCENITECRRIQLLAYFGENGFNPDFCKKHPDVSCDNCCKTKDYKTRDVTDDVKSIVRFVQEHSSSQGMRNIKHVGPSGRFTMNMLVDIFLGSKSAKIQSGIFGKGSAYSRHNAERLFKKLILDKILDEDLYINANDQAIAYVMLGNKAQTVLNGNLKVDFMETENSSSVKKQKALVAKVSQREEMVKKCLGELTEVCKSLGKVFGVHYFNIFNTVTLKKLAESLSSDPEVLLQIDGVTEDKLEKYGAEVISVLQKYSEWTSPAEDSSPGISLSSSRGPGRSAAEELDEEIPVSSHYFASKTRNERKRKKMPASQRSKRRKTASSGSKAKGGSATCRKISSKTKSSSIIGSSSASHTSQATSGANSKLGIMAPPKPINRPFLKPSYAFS

Take `CN(C)CCCCSC(=N)N`: the Potency result in [1], in [2], in assay [3], in assay [4], in assay [7] and in assay [8] was “inactive” each time. Besides, the Potency result in [9], in assay [10], in assay [17], in assay [18] and in assay [19] was “inactive” in each case. Further, the call in assay [5], in [6], in [12], in [13], in assay [15] and in assay [16] was inactive. Besides, the Potency in assay [11] was 50.1 µM (active). Moreover, the activation in assay [14] was 1.19%.

(Values after PubChem BioAssay (NCATS).)
